Experiment [1] in a line: qHTS assay to identify aromatase inhibitors - cell viability counter screen (AID 743084).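 Also: cells stimulated with testosterone during compound exposure; nearly all actives have a fitted effect of over 55% in size.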
Experiment [2] in a line: qHTS assay to identify small molecule that activate the aryl hydrocarbon receptor (AhR) signaling pathway - cell viability counter screen (AID 743086).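 Also: HepG2 liver cells carrying the AhR DRE luciferase reporter; series mostly up to about 70 µM; nearly all actives have a fitted effect of over 45% in size.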 A digest of the protocol: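 HepG2-AhR-luc (HG2L7.5c1) cells, 4000/well, were preincubated 5 h at 37C, exposed to compound in qHTS format for 24 hr at 37C, then given CellTiter-Fluor for 30 min; viability was read as fluorescence in the reporter wells.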

Experiment [3] addresses Peroxisome proliferator-activated receptor gamma (Homo sapiens) (UniProt P37231). Briefly: qHTS assay to identify small molecule agonists of the peroxisome proliferator-activated receptor gamma (PPARg) signaling pathway (AID 743094; active = well fitted activation curve with a large enough effect in the signal ratio in the repeat runs, not every such curve was filed as active; the % refers to the signal ratio). A digest of the protocol: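 Agonism was assessed in a beta-lactamase reporter system, HEK293H cells with a stably integrated UAS-bla construct under PPARg control; the 17 h treatment at 37C preceded a 1 h room-temperature FRET substrate read.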
(In general: In qHTS, concentration-response curves come from the screen itself.)

Experiment [4] shares this target. The experiment can be described thus: qHTS assay to identify small molecule antagonists of the peroxisome proliferator-activated receptor gamma (PPARg) signaling pathway (AID 743191; calls by dose curve; also: series mostly up to about 63 µM; nearly all actives have a fitted effect of over 30% in size). A digest of the protocol: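 GeneBLAzer PPARg UAS-bla HEK293H cells carrying a UAS-driven beta-lactamase reporter were plated at 3000 cells/well, preincubated 5 h at 37C, then given compound for 17 h at 37C; LiveBLAzer B/G FRET substrate was read after 1 h at room temperature.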

Experiment [5] is described as follows: qHTS assay to identify small molecule antagonists of the peroxisome proliferator-activated receptor gamma (PPARg) signaling pathway - cell viability counter screen (AID 743194). Also: nearly all actives have a fitted effect of over 55% in size. A digest of the protocol: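 PPARg-UAS-bla HEK293H cells were plated, rested 5 h at 37 C, then treated with compounds plus rosiglitazone (50 nM final) for 17 h at 37 C; viability was then read by CellTiter-Glo luminescence after 30 min at room temperature.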

The nature of experiment [6]: qHTS assay for small molecule agonists of the antioxidant response element (ARE) signaling pathway - cell viability counter screen (AID 743203; calls by dose curve; also: nearly all actives have a fitted effect of over 55% in size). A digest of the protocol:
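ATP content via CellTiter-Glo luminescence served as the viability measure. Cells: ARE-bla HepG2, 2,000 per well. Exposure: 16 hrs, 37C/5% CO2.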

Experiment [7] is described as follows: qHTS assay for small molecule activators of the heat shock response signaling pathway - cell viability counter screen (AID 743209). Also: nearly all actives have a fitted effect of over 50% in size. A digest of the protocol: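 Compounds dissolved in DMSO were added to overnight-plated HSE-bla HeLa cells and left 5 h at 37 C. Cell viability was quantified by luminescence using CellTiter-Glo.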
Experiment [8] can be described thus: qHTS assay for small molecule activators of the heat shock response signaling pathway (AID 743210; active = well fitted activation curve with a large enough effect in the signal ratio in the repeat runs, with a control signal flat, not every such curve was filed as active; the % refers to the signal ratio; also: series mostly up to about 63 µM). A digest of the protocol:
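Heat shock element–beta-lactamase HeLa reporter cells; qHTS with compounds for 5 h at 37 C; detection by FRET substrate fluorescence after 2.5 h at RT.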

Experiment [9] in a line: qHTS assay to identify small molecule agonists of the peroxisome proliferator-activated receptor delta (PPARd) signaling pathway - cell viability counter screen (AID 743211). Also: nearly all actives have a fitted effect of over 55% in size. A digest of the protocol: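 HEK293H PPARd-bla, 3000 cells/well; 5 h preincubation 37C/5% CO2; cpd in DMSO, 17 h 37C; B/G FRET substrate 2 h RT; CellTiter-Glo 30 min RT, luminescence.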
The nature of experiment [10]: qHTS assay to identify small molecule antagonists of the peroxisome proliferator-activated receptor delta (PPARd) signaling pathway - cell viability counter screen (AID 743213). Also: nearly all actives have a fitted effect of over 50% in size. A digest of the protocol: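 In this counter screen, HEK293H cells carrying a UAS-beta-lactamase reporter are co-treated with test compounds and 300 nM L165041 (final) for 17 h at 37 C; cell viability is quantified by CellTiter-Glo luminescence.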

Experiment [11] deals with Peroxisome proliferator-activated receptor delta (Homo sapiens) (UniProt Q03181). The experiment can be described thus: qHTS assay to identify small molecule antagonists of the peroxisome proliferator-activated receptor delta (PPARd) signaling pathway (AID 743215; active = well fitted inhibition curve with a large enough effect in the signal ratio in the repeat runs, not every such curve was filed as active; the % refers to the signal ratio;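 also: cells stimulated with agonist L165041 at 300 nM final during compound exposure; series mostly up to about 62 µM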). A digest of the protocol:
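Here, a reporter line (HEK293H, beta-lactamase under a UAS) measures PPARd signaling. Compounds are tested against agonist L165041 at 300 nM final concentration over 17 h at 37 C, with fluorescence read after substrate.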

Experiment [12] deals with Bile acid receptor (Homo sapiens) (UniProt Q96RI1). Briefly: qHTS assay to identify small molecule antagonists of the farnesoid-X-receptor (FXR) signaling pathway (AID 743217; active = well fitted inhibition curve with a large enough effect in the signal ratio in the repeat runs, not every such curve was filed as active; the % refers to the signal ratio). A digest of the protocol:
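Test compounds are pin-transferred onto FXR-bla HEK 293T cells, then chenodeoxycholic acid is added at 50 uM final. After 16 h at 37 °C, LiveBLAzer B/G substrate is applied for 2 h at room temperature and fluorescence read.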

A short description of experiment [13]: qHTS assay to identify small molecule agonists of the farnesoid-X-receptor (FXR) signaling pathway - cell viability counter screen (AID 743218). Also: nearly all actives have a fitted effect of over 45% in size. Also: potency is read from the fitted curve at half-maximal effect. A digest of the protocol: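 Quantitative HTS counter screen measuring ATP-based viability via CellTiter-Glo luminescence in HEK 293T cells carrying a UAS-driven beta-lactamase reporter, after 16 h compound exposure at 37 C.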

Experiment [14] deals with Bile acid receptor (Homo sapiens) (UniProt Q96RI1). Briefly: qHTS assay to identify small molecule agonists of the farnesoid-X-receptor (FXR) signaling pathway (AID 743220; active = well fitted activation curve with a large enough effect in the signal ratio in the repeat runs, not every such curve was filed as active; the % refers to the signal ratio). A digest of the protocol:
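FXR-UAS-bla HEK 293T cells carrying a UAS-driven beta-lactamase reporter were plated for 5 h at 37C/5% CO2, then exposed to DMSO-dissolved Tox21 10K compounds for 16 h at 37C. A LiveBLAzer B/G FRET substrate was loaded for 2 h at room temperature before fluorescence reading.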

A short description of experiment [15]: qHTS assay to identify small molecule antagonists of the farnesoid-X-receptor (FXR) signaling pathway - cell viability counter screen (AID 743221; active = well fitted cell-killing curve with a large enough effect in the repeat runs, not every such curve was filed as active; also: nearly all actives have a fitted effect of over 50% in size). A digest of the protocol:
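Luminescence from CellTiter-Glo measures cytotoxicity in GeneBLAzer FXR-UAS-bla HEK 293T cells. Cells were exposed to compounds with 50 uM chenodeoxycholic acid (final) for 16 h at 37 C, in wells also used for the reporter readout.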

Experiment [16] deals with Vitamin D3 receptor (Homo sapiens) (UniProt P11473). The experiment can be described thus: qHTS assay to identify small molecule agonists of the vitamin D receptor (VDR) signaling pathway (AID 743222; calls by dose curve). A digest of the protocol:
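Tox21 cell reporter format: VDR-bla line, 16 h compound exposure in 5% CO2 at 37C, then fluorescence intensity after 2 h with LiveBLAzer B/G FRET substrate.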

For experiment [17] the target is unchanged. Briefly: qHTS assay to identify small molecule antagonists of the vitamin D receptor (VDR) signaling pathway (AID 743223; active = well fitted inhibition curve with a large enough effect in the signal ratio in the repeat runs, not every such curve was filed as active; the % refers to the signal ratio). A digest of the protocol: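 Antagonist mode uses 1alpha,25-dihydroxyvitamin D3 at 3 nM final as stimulus. VDR-bla cells receive compounds in DMSO, incubate 16 h at 37C, then a beta-lactamase FRET substrate for 2 h at room temperature before fluorescence measurement.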

For experiment [18], the target named is Peroxisome proliferator-activated receptor delta (Homo sapiens) (UniProt Q03181). The experiment can be described thus: qHTS assay to identify small molecule agonists of the peroxisome proliferator-activated receptor delta (PPARd) signaling pathway (AID 743212; calls by dose curve). A digest of the protocol: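 Beta-lactamase reporter read by fluorescence (LiveBLAzer B/G FRET, 2 h, room temperature). Test agents, in DMSO, incubated at 37 C with PPARd-bla HEK293H cells.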
Sequence of Peroxisome proliferator-activated receptor delta (Homo sapiens) (Q03181 whole entry, looked up): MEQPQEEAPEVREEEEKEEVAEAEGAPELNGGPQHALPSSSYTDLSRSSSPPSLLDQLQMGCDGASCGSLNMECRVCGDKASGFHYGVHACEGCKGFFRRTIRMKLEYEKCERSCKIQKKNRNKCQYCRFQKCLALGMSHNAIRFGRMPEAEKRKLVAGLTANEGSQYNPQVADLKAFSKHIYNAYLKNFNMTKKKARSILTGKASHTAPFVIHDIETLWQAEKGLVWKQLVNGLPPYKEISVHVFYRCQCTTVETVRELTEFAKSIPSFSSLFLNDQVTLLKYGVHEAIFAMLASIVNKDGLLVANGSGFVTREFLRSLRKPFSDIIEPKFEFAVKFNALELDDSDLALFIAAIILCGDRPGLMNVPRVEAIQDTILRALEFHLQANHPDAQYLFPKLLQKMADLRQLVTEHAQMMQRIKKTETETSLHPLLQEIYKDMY

A short description of experiment [19]: qHTS assay for small molecule agonists of the antioxidant response element (ARE) signaling pathway (AID 743202; active = well fitted activation curve with a large enough effect in the signal ratio in the repeat runs, not every such curve was filed as active; the % refers to the signal ratio). A digest of the protocol: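 Following a 16 h, 37 C exposure of reporter HepG2 cells (ARE-driven beta-lactamase, 2,000 cells/well) to compounds, FRET substrate was applied for 2 h at room temperature and fluorescence intensity recorded.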
Experiment [20] has as its target Aryl hydrocarbon receptor (Homo sapiens) (UniProt P35869). Briefly: qHTS assay to identify small molecule that activate the aryl hydrocarbon receptor (AhR) signaling pathway (AID 743085).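 Also: HG2L7.5c1 human HepG2 liver cells with stably integrated DRE-driven firefly reporter; series mostly up to about 70 µM; nearly all actives have a fitted effect of over 15% in size.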 A digest of the protocol:
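Cell line HG2L7.5c1 (human hepatoma, 20× DRE-luc). Plated, 5 h 37C, compound/DMSO added, 24 h 37C. CellTiter-Fluor 30 min 37C → fluorescence; then ONE-Glo 30 min RT → luminescence.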

Structures are written as SMILES. Inconclusive results are not listed. A number with no mark means an inactive call. Calls of active or inactive are those of the source. Unless noted, calls follow the shape of the dose curve; as a rule, active = well fitted curve in the direction sought with a large enough effect in the repeat runs; inconclusive = weak or mixed curves; inactive = no such curve, though single readings can be large; an effect the other way counts as inactive or inconclusive.

For 8 molecules, Potency and outcome results are on record in PubChem BioAssay (Tox21).

Sequence of Bile acid receptor (Homo sapiens) (Q96RI1 whole entry, looked up): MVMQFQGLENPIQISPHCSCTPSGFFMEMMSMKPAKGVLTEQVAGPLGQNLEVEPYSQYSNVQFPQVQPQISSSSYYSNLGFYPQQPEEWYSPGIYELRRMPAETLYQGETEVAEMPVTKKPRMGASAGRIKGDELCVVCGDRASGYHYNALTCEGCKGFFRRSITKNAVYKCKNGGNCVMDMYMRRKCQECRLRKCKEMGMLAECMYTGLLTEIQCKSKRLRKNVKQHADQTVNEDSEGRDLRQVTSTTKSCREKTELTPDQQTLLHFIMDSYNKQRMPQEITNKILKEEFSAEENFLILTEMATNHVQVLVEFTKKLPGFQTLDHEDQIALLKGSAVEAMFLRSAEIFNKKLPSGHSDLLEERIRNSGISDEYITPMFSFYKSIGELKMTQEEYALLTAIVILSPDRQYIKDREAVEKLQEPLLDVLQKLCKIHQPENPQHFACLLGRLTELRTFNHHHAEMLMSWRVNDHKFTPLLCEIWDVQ
Sequence of Vitamin D3 receptor (Homo sapiens) (P11473 whole entry, looked up): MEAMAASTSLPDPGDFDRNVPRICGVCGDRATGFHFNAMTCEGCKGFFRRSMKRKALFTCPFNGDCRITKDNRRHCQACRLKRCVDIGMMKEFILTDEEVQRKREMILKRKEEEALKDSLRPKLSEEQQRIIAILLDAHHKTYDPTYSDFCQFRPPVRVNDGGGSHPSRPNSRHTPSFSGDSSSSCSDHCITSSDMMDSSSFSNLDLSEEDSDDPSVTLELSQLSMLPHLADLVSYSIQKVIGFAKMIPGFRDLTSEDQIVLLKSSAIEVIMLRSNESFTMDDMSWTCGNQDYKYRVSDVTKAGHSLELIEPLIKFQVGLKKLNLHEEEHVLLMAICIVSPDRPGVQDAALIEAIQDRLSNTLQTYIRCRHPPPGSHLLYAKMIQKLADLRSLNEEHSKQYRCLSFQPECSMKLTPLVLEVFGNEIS
Sequence of Peroxisome proliferator-activated receptor gamma (Homo sapiens) (P37231 whole entry, looked up): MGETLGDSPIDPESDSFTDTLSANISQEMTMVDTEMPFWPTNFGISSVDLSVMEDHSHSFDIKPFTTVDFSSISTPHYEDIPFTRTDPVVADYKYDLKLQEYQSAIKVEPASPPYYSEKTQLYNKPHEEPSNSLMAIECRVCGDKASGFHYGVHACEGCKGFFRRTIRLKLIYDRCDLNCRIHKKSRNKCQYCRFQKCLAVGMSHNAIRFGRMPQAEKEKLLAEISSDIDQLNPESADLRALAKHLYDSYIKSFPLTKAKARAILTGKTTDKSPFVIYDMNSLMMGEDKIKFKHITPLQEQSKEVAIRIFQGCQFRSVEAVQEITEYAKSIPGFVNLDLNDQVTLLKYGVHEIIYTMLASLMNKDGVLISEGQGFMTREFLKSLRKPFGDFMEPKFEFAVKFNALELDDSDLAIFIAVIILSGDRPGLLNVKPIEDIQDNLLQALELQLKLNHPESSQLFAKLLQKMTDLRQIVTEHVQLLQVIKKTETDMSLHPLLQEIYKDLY
Sequence of Aryl hydrocarbon receptor (Homo sapiens) (P35869 whole entry, looked up): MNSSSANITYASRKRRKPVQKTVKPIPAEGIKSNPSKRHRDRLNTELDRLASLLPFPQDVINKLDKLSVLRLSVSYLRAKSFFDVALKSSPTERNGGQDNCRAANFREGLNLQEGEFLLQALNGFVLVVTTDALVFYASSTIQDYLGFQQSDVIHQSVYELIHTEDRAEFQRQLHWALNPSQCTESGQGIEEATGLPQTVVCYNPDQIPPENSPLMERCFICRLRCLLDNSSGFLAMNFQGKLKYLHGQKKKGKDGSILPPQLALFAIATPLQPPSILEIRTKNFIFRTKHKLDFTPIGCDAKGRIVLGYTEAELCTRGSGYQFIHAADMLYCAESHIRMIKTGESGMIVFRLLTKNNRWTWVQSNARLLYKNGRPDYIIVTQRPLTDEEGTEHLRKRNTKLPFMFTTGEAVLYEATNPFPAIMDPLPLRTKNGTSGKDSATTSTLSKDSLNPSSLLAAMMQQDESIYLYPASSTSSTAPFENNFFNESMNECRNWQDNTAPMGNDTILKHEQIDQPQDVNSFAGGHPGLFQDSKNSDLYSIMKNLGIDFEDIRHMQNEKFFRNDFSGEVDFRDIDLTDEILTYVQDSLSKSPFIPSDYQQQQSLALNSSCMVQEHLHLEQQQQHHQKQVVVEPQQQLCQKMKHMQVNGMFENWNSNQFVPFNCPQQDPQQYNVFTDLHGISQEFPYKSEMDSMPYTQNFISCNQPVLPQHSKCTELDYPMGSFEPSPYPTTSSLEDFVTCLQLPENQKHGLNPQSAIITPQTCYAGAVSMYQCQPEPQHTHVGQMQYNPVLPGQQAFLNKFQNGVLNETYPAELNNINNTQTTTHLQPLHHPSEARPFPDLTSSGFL

On to `NC(CO)C(=O)NNCc1ccc(O)c(O)c1O` (configuration not stated), for which the Potency entry in experiment [1], in [2], in experiment [4], in [12], in [13] and in experiment [14] was “inactive” each time. Moreover, the call in [3], in experiment [5], in experiment [6], in experiment [7], in experiment [8] and in experiment [9] was inactive. For the same molecule, the molecule was classed as inactive in experiment [10], in [11], in experiment [15], in experiment [16] and in experiment [17].

As to `O=C(NCCN1CCOCC1)c1ccc(Cl)cc1`, the Potency result in experiment [1], in [2], in experiment [4] and in [12] was “inactive” throughout. Moreover, the result in [3], in [5], in experiment [6], in experiment [7], in experiment [8] and in [9] was inactive. Further, the result in experiment [18], in [10], in experiment [11], in [15], in experiment [16] and in experiment [17] was inactive.

`COCCOC(=O)C1=C(C)NC(C)=C(C(=O)OC(C)C)C1c1cccc([N+](=O)[O-])c1` (configuration not stated): the Potency entry in [1], in experiment [2], in experiment [4] and in experiment [13] was “inactive” each time. For the same molecule, the call in experiment [3], in [5], in experiment [6], in [7], in experiment [8] and in experiment [9] was inactive. For the same molecule, the outcome in experiment [18], in [11], in experiment [15] and in [17] was inactive.

Turning to `Nc1ccc(S(=O)(=O)Nc2ccc(Cl)nn2)cc1`, the Potency entry in [1], in experiment [2], in experiment [4], in experiment [12], in experiment [13] and in [14] was “inactive” throughout. Besides, the call in experiment [3], in experiment [5], in experiment [6], in experiment [7], in experiment [8] and in [18] was inactive. In addition, the result in experiment [11], in experiment [15], in [16] and in experiment [17] was inactive.

Take `COc1cc2c(cc1OC)[C@@H]1CC(=O)[C@@H](CC(C)C)CN1CC2`: the Potency result in experiment [1], in [2], in experiment [4], in experiment [19] and in experiment [13] was “inactive” throughout. Besides, the outcome in experiment [3], in [5], in [6], in experiment [7], in experiment [8] and in [9] was inactive. Also, the outcome in [10], in [11], in experiment [15], in experiment [16] and in experiment [17] was inactive.

`C#CC(C)N(C)C(=O)Nc1ccc(Cl)cc1` (configuration not stated): the Potency entry in [1], in experiment [2], in experiment [4], in experiment [19], in [12] and in [14] was “inactive” in each case. Moreover, the call in experiment [3], in experiment [6], in [7], in experiment [8], in experiment [9] and in experiment [18] was inactive. Further, the molecule was classed as inactive in experiment [10], in experiment [11] and in experiment [15]. In addition, in [13], the Potency is 436 nM (active).

For the molecule `CCOC(=O)CC(=O)c1ccccc1`, the Potency result in experiment [1], in experiment [2], in experiment [4], in experiment [19] and in experiment [13] was “inactive” each time. Also, the outcome in [3], in experiment [5], in experiment [6], in experiment [7], in experiment [8] and in experiment [9] was inactive. Besides, the molecule was classed as inactive in [18], in [11], in [15], in [16] and in experiment [17].

For the molecule `N[C@@H](CCC(=O)Nc1ccc([N+](=O)[O-])cc1)C(=O)O`, the Potency result in experiment [1], in [20], in experiment [19], in experiment [12], in [13] and in [14] was “inactive” throughout. Besides, the outcome in experiment [5], in experiment [6], in experiment [7], in [8], in [9] and in experiment [18] was inactive. Besides, the molecule was called inactive in experiment [11], in experiment [15], in experiment [16] and in experiment [17].
